# According to PubChem BioAssay:
# Values without a mark were called inactive. Calls of active or inactive are those of the source.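 Rule for the calls, unless noted: active = mean inhibition above 46.5%, the solvent-only control mean plus 3 SD; inactive = the rest.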
# Experiments:
# [1] = target: Nuclear receptor coactivator 3 (Homo sapiens) (UniProt Q9Y6Q9); experiment: SRC3 coactivator transcriptional activity inhibitors, confirmation, cell-based, luminescence, quadruplicate (AID 588792;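 active = mean inhibition over 43.08%, the solvent-only control mean plus 3 SD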;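 note: 0% = DMSO treated cells and 100% = gossypol at 36 µM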); conditions: HEK293 GAL4-SRC3 luciferase reporter, at 3.6 µM, hits give high values
# [2] = tested on: transactivating tegument protein VP16 (Human herpesvirus 1), Gal4-VP16 luciferase reporter; experiment: VP16 transactivation inhibitors, counter-screen for SRC3 inhibitor project, cell-based, luminescence, high throughput (AID 588794; in the data active = inhibition above about 30%); conditions: mammalian cells, VP16-driven luciferase reporter luminescence; at 3.6 µM; hits give high values
# [3] = target: Nuclear receptor coactivator 1 (Homo sapiens) (UniProt Q15788); experiment: SRC1 coactivator transcriptional activity inhibitors, confirmation, cell-based, luminescence, quadruplicate (AID 588820;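 active = mean inhibition above 46.68%, the untreated control wells mean plus 3 SD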;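 note: 0% = DMSO wells and 100% = gossypol 36 µM treated wells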); conditions: HEK293 GAL4-SRC1 luciferase reporter, at 3.6 µM, hits give high values
# [4] = VP16 transactivation inhibitors, counter-screen for SRC1 inhibitor project, cell-based, luminescence, high throughput (AID 588824; in the data active = inhibition above about 25%); conditions: cell-based VP16 transactivation luciferase luminescence; at 3.6 µM; hits give high values
# [5] = StAR promoter reporter inhibitors, counter-screen for LRH-1 inverse agonist project, cell-based, luminescence, high throughput (AID 651611; in the data active = inhibition above about 28%); conditions: StAR promoter luciferase reporter counterscreen, at 3.6 µM, hits give high values
# [6] = target: Nuclear receptor subfamily 5 group A member 2 (Homo sapiens) (UniProt O00482); experiment: LRH-1 (NR5A2) inverse agonists, retest, confirmation, cell-based, luminescence (AID 651613; in the data active = inhibition above about 42%;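 note: HEK293T cells co-transfected with LRH-1 and StAR promoter luciferase reporter; 0% = vehicle wells and 100% = parental cells lacking receptor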); conditions: cell-based LRH-1 luciferase reporter, inverse agonism; at 3.6 µM; hits give high values
# [7] = target: Steroidogenic factor 1 (Homo sapiens) (UniProt Q13285); experiment: SF1 (NR5A1) inverse agonists, counter-screen for LRH-1 inverse agonist project, cell-based, luminescence, high throughput (AID 651614; in the data active = inhibition above about 44%;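 note: cells cotransfected with StAR promoter reporter and SF1 expression vector; 0% = vehicle on cells with receptor and 100% = vehicle on cells lacking receptor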); conditions: cell-based SF1 luciferase reporter, at 3.6 µM, hits give high values
# [8] = VP16 transactivation reporter inhibitors, counter-screen for LRH-1 inverse agonist project, cell-based, luminescence, high throughput (AID 651615; in the data active = inhibition above about 33%); conditions: Gal4-VP16 luciferase reporter cells, at 3.6 µM, hits give high values
# [9] = tested on: transactivating tegument protein VP16 (Human herpesvirus 1); experiment: VP16 transactivation reporter inhibitors, counter-screen for SRC2 inhibitor project, cell-based, luminescence, single concentration (AID 652007; in the data active = inhibition above about 36%); conditions: cell-based VP16 transactivation luciferase reporter, at 8.9 µM, hits give high values
# [10] = target: Nuclear receptor coactivator 2 (Homo sapiens) (UniProt Q15596); experiment: SRC2 coactivator transcriptional activity inhibitors, confirmation, cell-based, luminescence, HEK293, triplicate (AID 652008); conditions: HEK293 GAL4-SRC2 luciferase reporter, at 8.9 µM, hits give high values;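 note: 0% = DMSO-treated cells and 100% = Gossypol at 36 µM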
# Sequence of Nuclear receptor coactivator 2 (Homo sapiens) (Q15596 whole entry, looked up, the tested form may be a part): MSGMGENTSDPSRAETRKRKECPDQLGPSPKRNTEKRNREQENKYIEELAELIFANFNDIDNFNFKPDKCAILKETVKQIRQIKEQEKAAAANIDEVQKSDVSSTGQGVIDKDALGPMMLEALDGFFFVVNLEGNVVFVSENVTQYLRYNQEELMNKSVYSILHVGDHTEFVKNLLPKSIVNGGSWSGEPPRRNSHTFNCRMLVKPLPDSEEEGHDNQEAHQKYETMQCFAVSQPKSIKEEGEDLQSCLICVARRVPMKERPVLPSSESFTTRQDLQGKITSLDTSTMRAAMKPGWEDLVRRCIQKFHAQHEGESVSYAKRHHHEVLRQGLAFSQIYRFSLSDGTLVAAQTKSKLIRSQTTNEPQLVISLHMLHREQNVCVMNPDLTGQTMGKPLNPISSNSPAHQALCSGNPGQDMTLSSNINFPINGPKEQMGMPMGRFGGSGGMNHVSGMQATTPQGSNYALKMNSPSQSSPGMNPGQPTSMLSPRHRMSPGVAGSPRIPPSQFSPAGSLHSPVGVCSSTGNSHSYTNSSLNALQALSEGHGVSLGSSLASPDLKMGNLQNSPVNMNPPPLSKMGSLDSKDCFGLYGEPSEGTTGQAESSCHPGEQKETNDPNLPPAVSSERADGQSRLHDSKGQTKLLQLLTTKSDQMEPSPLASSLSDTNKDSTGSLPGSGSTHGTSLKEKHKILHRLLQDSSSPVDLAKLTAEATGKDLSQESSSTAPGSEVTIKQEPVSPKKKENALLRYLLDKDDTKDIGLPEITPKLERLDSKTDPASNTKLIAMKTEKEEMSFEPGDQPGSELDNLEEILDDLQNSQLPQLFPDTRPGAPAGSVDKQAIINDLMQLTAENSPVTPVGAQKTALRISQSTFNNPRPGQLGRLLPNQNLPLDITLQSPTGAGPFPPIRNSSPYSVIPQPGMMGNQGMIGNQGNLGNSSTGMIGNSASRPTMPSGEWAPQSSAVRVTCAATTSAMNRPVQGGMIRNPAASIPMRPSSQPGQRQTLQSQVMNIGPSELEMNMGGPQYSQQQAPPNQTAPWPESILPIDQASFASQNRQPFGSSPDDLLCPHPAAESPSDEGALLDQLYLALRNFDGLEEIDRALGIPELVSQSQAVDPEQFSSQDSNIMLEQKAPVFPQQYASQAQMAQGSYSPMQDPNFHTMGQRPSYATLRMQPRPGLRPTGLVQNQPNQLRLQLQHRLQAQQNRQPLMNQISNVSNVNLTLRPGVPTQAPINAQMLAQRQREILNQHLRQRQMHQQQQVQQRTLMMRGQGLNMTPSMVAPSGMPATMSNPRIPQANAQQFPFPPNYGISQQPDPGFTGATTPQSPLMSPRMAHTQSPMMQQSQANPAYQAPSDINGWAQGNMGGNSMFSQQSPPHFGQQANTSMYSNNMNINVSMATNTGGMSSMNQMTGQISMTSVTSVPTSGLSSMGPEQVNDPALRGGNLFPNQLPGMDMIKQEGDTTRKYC
# Sequence of Nuclear receptor subfamily 5 group A member 2 (Homo sapiens) (O00482 whole entry, looked up): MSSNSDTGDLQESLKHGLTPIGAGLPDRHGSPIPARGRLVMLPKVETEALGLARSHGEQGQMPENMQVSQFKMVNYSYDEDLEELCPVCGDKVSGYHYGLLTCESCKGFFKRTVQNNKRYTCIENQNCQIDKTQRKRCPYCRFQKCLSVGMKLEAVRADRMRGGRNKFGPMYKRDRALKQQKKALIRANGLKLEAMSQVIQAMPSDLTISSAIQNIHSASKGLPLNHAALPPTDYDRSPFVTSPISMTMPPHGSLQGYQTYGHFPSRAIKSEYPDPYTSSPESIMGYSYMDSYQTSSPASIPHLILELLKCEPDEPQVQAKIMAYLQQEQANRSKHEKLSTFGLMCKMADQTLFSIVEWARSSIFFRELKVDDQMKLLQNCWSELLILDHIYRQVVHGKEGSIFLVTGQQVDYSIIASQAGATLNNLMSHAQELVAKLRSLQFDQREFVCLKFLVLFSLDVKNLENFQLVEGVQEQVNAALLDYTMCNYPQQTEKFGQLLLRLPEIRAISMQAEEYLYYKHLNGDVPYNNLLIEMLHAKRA
# Sequence of Nuclear receptor coactivator 1 (Homo sapiens) (Q15788 whole entry, looked up, the tested form may be a part): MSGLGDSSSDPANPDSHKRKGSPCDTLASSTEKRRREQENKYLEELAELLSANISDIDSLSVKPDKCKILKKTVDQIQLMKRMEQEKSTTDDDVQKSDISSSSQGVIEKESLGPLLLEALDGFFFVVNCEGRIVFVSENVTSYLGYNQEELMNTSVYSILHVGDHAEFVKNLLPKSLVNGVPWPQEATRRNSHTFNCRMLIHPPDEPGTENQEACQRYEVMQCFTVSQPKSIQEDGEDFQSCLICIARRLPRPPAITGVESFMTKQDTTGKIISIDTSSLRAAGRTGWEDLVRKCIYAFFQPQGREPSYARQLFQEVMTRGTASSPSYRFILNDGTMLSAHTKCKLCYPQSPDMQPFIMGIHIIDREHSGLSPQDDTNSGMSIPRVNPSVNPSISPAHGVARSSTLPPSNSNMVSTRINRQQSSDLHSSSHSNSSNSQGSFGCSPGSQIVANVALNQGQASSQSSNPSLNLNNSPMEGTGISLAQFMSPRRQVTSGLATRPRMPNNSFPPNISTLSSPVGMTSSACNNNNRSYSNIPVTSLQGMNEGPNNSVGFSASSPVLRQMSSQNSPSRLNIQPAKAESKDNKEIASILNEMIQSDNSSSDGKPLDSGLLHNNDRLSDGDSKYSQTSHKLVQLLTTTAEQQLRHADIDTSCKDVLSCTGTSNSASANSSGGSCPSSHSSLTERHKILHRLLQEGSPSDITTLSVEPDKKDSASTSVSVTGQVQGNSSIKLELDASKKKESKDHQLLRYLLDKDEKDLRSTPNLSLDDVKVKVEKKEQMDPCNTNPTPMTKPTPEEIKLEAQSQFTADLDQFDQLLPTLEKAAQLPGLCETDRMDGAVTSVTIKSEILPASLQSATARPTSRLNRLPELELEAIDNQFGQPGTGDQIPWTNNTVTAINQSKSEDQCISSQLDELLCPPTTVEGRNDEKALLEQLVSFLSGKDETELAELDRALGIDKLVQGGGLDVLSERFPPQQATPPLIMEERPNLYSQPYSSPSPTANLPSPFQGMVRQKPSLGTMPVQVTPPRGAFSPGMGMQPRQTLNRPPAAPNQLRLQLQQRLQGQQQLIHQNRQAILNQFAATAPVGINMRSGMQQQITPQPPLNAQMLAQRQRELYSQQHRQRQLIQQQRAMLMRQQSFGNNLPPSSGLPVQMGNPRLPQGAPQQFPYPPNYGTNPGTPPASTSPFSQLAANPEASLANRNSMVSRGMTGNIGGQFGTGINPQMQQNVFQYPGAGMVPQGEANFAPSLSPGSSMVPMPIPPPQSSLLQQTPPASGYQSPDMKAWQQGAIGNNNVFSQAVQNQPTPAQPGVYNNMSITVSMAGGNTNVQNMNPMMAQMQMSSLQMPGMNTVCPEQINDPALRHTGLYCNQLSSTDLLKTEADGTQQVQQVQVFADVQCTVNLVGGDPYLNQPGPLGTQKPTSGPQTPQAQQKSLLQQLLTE
# Sequence of Nuclear receptor coactivator 3 (Homo sapiens) (Q9Y6Q9 whole entry, looked up, the tested form may be a part): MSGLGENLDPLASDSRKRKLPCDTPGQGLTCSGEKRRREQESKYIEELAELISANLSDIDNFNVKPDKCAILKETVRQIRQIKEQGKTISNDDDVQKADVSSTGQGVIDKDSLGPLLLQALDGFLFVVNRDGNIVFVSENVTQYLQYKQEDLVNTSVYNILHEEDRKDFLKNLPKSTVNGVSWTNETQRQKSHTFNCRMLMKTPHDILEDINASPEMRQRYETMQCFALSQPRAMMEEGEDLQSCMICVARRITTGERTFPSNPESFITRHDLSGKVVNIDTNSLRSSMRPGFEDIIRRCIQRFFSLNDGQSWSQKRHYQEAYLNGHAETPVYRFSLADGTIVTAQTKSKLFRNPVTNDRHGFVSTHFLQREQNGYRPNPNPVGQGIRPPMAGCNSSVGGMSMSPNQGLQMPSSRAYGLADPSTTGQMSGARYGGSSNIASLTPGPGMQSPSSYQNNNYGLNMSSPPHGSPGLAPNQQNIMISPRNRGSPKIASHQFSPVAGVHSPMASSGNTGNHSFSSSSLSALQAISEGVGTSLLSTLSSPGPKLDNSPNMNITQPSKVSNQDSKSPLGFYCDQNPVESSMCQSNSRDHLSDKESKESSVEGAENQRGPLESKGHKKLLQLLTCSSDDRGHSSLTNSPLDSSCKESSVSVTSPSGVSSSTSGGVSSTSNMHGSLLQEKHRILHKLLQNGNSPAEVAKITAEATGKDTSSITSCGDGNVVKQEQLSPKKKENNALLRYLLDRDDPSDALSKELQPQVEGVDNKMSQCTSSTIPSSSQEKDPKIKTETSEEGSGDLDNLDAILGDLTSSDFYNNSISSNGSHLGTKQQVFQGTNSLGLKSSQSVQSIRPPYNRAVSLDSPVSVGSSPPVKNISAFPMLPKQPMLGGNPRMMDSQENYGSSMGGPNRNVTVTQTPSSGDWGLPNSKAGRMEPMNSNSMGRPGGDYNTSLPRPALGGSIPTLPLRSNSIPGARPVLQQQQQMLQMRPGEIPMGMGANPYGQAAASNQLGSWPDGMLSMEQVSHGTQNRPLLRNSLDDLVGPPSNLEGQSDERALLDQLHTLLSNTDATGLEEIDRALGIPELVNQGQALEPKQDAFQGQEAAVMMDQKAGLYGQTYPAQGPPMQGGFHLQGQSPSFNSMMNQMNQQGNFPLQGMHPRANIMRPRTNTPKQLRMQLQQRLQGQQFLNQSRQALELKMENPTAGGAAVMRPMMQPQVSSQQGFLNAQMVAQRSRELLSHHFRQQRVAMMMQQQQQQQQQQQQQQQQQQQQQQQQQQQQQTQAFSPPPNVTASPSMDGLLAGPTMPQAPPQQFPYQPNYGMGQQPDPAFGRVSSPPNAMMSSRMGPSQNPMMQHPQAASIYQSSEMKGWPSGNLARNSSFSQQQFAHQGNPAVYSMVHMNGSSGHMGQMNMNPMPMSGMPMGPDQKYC
SMILES,inhibition [1],inhibition [2],inhibition [3],inhibition [4],inhibition [5],inhibition [6],inhibition [7],inhibition [8],inhibition [9],inhibition [10]
O=C(NCc1cccnc1)/C(=C\c1ccc(-c2ccc(Br)cc2)o1)S(=O)(=O)c1ccccc1,72.6% (active),56.9% (active),51.7% (active),55.1% (active),62.3% (active),92.3% (active),82% (active),80.8% (active),71.1% (active),68.7% (active)
Cc1cc(C)c(C#N)c(SCc2nnc(-c3ccccc3)o2)n1,66.3% (active),59.8% (active),38.8%,32.9% (active),33.1% (active),-23.7%,27.9%,15.5%,46.2% (active),82.9% (active)
Nc1ccc(-c2cc3ccccc3oc2=O)cc1,43.5% (active),20.6%,45%,18.9%,52.2% (active),73.5% (active),65.2% (active),34.1% (active),67.1% (active),94.6% (active)
CC(=O)Nc1ccc(SCC(=O)c2cc(C)n(-c3ccccc3F)c2C)cc1,41%,9.76%,-10.3%,-5.83%,-29.9%,-14.4%,-11.8%,-26%,-6.67%,38%
COc1ccccc1C(=O)N(CCC1CCCN1C)c1nc2ccccc2s1 (stereo not given),38.7%,14.6%,-24.3%,-21.5%,-41.5%,-79.1%,-54.7%,-44.3%,11.8%,53.8% (active)
CC1CCc2nc(N)c(C#N)c(-c3cccnc3)c2C1 (stereo not given),66.7% (active),57.9% (active),68.7% (active),58.6% (active),42.3% (active),52.9% (active),46.1% (active),72.9% (active),15.6%,53.9% (active)
COc1cccc2c1C(=O)c1c(O)c3c(c(O)c1C2=O)CC(O)(C(C)=O)CC3OC1CC(N(C)C)C(O)C(C)O1 (stereo not given),94.2% (active),95.8% (active),73.9% (active),95.3% (active),80% (active),104% (active),94.5% (active),96.3% (active),29.4%,45.5%
CC(C)c1ccc(-n2c(-c3ccccc3)c[n+]3c2CCc2ccccc2-3)cc1,72.4% (active),84% (active),63.6% (active),84.4% (active),76.3% (active),108% (active),91.6% (active),90.1% (active),60.1% (active),71.4% (active)
O=C(NCCc1ccccc1)c1ccc2c(c1)OCCCO2,68.3% (active),67.7% (active),31.9%,53.5% (active),75.5% (active),62.5% (active),78.5% (active),66.5% (active),78.8% (active),87.7% (active)
CC1CCc2c(sc(NC(=O)CSc3ncn[nH]3)c2C#N)C1 (stereo not given),56% (active),66.1% (active),31.9%,61.4% (active),32.5% (active),56.7% (active),39.5%,61.9% (active),87% (active),90.2% (active)
COc1cccc(NC(=O)CSc2nnc(-c3cc(C)n(-c4ccccc4)c3C)o2)c1,46.8% (active),23.3%,3.49%,-14.5%,-29.8%,-55.2%,-12.4%,-23.9%,11%,48.5% (active)
CC(C)c1ccc(/C=C(\c2nc3ccccc3[nH]2)S(=O)(=O)c2ccccc2)cc1,54.2% (active),39.6% (active),-0.35%,24.9%,33.9% (active),54.6% (active),54.7% (active),46.6% (active),36.6% (active),49.3% (active)
O=C(COc1ccc(Cl)cc1Cl)Nc1ccccn1,56.2% (active),53.6% (active),32.1%,48.2% (active),46.9% (active),27.2%,60.6% (active),32.3% (active),67.4% (active),85.2% (active)
CNC1=C(N(C(C)=O)c2ccc(Br)cc2)C(=O)c2ccccc2C1=O,82.4% (active),84.8% (active),74.2% (active),84.8% (active),76.4% (active),97.4% (active),90.8% (active),89.3% (active),18.5%,48.9% (active)
